Drawing on PubChem BioAssay AID463173 (ICCB-Longwood Screening Facility, Harvard Medical School, 2010), this text covers survival for 63 molecules.

The campaign covered roughly 52,000 compounds. About 1,700 (3.3%) were called active. What follows is part of a selection rich in actives, with near analogues and random picks from the rest. Values without a mark were called inactive. Cut-off read from the data, not from the text of the source: active = survival mostly below about 52% (no sharp cut-off); inactive = mostly above about 56%.

This experiment concerns Wild type. The experiment in a line: S. aureus survival, RN4220 and DeltatarO strains – OD600, teichoic acid synthesis inhibitors, primary screen (AID 463173). As to conditions: S. aureus RN4220 wild type/DeltatarO growth, OD600, 18 h, stronger effect = lower value, concentration not given here.
With `Cc1cccc(-c2nc(CN3C(=O)CN=C(c4ccccc4)c4ccccc43)c(C)o2)c1`, the survival was 2% (active).
The same measure for `COc1ccc(C(=O)Nc2ccc(Cl)cc2C(=O)c2ccccc2)c(OC)c1`: -2% (active); for `Cc1ccc(-n2c(/C=C\c3ccc(F)c(F)c3)nc3ccccc3c2=O)c(C)c1`: 68%.
The same measure for `O=C1CN=C(c2ccccc2Cl)c2cc(Cl)ccc2N1Cc1cccc(Cl)c1`: 128%.
Under `O=C(COc1ccc(Br)cc1)Nc1ccc(Cl)cc1C(=O)c1ccccc1` stands 72%; under `CCSc1nnc(NC(=O)c2cccn(Cc3ccccc3Cl)c2=O)s1`, 71%.
Regarding `O=C1NC(=O)C(C(CC(=O)c2ccccc2)c2ccccc2)C(=O)N1` (stereo not drawn), the survival is 116%.
Under `CCCc1nc2ccccc2c(=O)n1-c1ccccc1` stands 127%; under `Cc1cccc(Cn2cccc(C(=O)Nc3nnc(C)s3)c2=O)c1`, 71%.
Under `COc1ccc(CN2CCNCC2)cc1` stands 98%.
The same measure for `CCCC1(CCC)C(=O)NC(=Nc2ccccc2)NC1=O`: 107%.
As for `Cc1cc(-n2c(/C=C/c3ccc(Br)s3)nc3ccccc3c2=O)ccc1Br`, the survival is 66%.
Under `Cc1ccc(NC(=O)N(Cc2ccc3c(c2)OCO3)C2CCN(Cc3ccccc3)CC2)cc1F` stands 76%; under `N#CC(C#N)=Cc1cc(Br)cs1`, 94%; under `Cc1cccc(-n2c(/C=C/c3c(C)[nH]c4ccccc34)nc3ccccc3c2=O)c1`, 108%.
Under `CCC(C)N1CCN(Cc2ccccc2)CC1` (stereo not drawn) stands 111%.
With `CCCSc1nc2ccccc2c(=O)n1-c1ccccc1OC`, the survival is -1% (active).
In the case of `O=C(CN1C(=O)CN=C(c2ccccc2)c2ccccc21)Nc1cccc(C(F)(F)F)c1`, the survival was 48%.
Take `COc1ccccc1C1SCC(=O)Nc2c1c(C)nn2-c1cccc(C)c1` (stereo not drawn): the survival was -10% (active).
Under `O=C(Nc1ccc2c(c1)OCO2)c1cccn(Cc2cccc([N+](=O)[O-])c2)c1=O` stands 77%.
The same measure for `O=S1(=O)N(Cc2ccccc2)CCCN1Cc1ccc(F)cc1Cl`: 76%.
Under `COc1ccc(-c2nc(CN3C(=O)CN=C(c4ccccc4)c4ccccc43)c(C)o2)cc1OC` stands 96%.
`Cc1ccc(Cl)cc1NC(=O)N(Cc1ccc2c(c1)OCO2)C1CCN(Cc2ccccc2)CC1`: the survival is 14% (active).
The same measure for `Nc1c2c(nc3sc4c(c13)CCCC4)CCCC2`: 118%; for `CCOc1ccc(CC2(CCc3ccncc3)C(=O)NC(=O)NC2=O)cc1`: 96%.
In the case of `O=C(c1ccc2c(c1)N(Cc1ccc(F)cc1Cl)C(=O)c1ccccc1S2)N1CCC2(CC1)OCCO2`, the survival is 78%.
The same measure for `CCOC(=O)c1ccc(NC(=O)CSc2nc3c(cc2C#N)N2CCC3CC2)cc1`: 84%; for `COc1cccc(-n2c(/C=C/c3ccccc3O)nc3ccccc3c2=O)c1`: 20%; for `COc1ccc(-n2c(/C=C\c3ccccc3F)nc3ccccc3c2=O)c(OC)c1`: 68%.
As for `CN1CCC2(CC1)CC(NC=O)c1ccccc1O2` (stereo not drawn), the survival is 108%.
As to `CN(C)c1ccc(NC(=O)c2sc3nc4c(cc3c2N)N2CCC4CC2)cc1`, the survival is 114%.
The same measure for `Cc1ccccc1-n1c(/C=C/c2c(C)[nH]c3ccccc23)nc2ccccc2c1=O`: 6% (active); for `N#Cc1cc2c(nc1SCC(=O)Nc1cccc(C(F)(F)F)c1)C1CCN2CC1`: 0% (active); for `Nc1c(C(=O)Nc2ccc(OC(F)(F)F)cc2)sc2nc3c(cc12)N1CCC3CC1`: 167%.
Consider `Cc1ccc(-c2nc(CN3C(=O)CN=C(c4ccccc4)c4ccccc43)c(C)o2)cc1`, for which the survival is 72%.
Under `Cc1c(C(c2ccc(Br)cc2)c2c(O)c3ccccc3oc2=O)c(=O)n(-c2ccccc2)n1C` (stereo not drawn) stands 69%; under `Cc1ccccc1-n1c(/C=C/c2ccccc2F)nc2ccccc2c1=O`, 7% (active); under `COc1ccc(CN2C(=O)CC(=O)NC2=S)cc1`, 107%.
Under `COc1ccc(NC(=O)CCc2nc(C3=CCN(Cc4cccc(Cl)c4)CC3)no2)cc1OC` stands 76%.
Under `CCOc1nc(NCc2ccco2)nc(N2CC3CC(C2)c2cccc(=O)n2C3)n1` (stereo not drawn) stands 104%; under `N#Cc1cc2c(nc1SCC(=O)Nc1ccc(Cl)c(C(F)(F)F)c1)C1CCN2CC1`, 2% (active); under `CCCCc1nn2c(=O)cc(COC(=O)Cc3ccccc3)nc2s1`, 84%.
Consider `Cc1ccccc1-c1nc(CN2C(=O)CN=C(c3ccccc3)c3ccccc32)c(C)o1`, for which the survival is 2% (active).
Under `Cc1ccccc1-n1c(/C=C/c2ccc(O)cc2)nc2ccccc2c1=O` stands 48%.
Under `Cn1cc(C=C(C#N)C#N)c2ccccc21` stands 114%; under `Cc1ccc2scc(N3CCN(C)CC3)c(=O)c2c1`, 136%; under `N#Cc1cc2c(nc1SCC(=O)Nc1cccc(F)c1)C1CCN2CC1`, -3% (active).
Under `Cc1cccc(-n2c(/C=C/c3ccccc3O)nc3ccccc3c2=O)c1` stands 12%.
`O=C(Nc1ccc(Br)cc1C(=O)c1ccccc1)c1ccccc1`: the survival is -1% (active).
As to `CCCc1nc(SC)ncc1C(=O)Nc1ccc(Cl)cc1C(=O)c1ccccc1`, the survival is 84%.
As for `Cc1ccc(OCC(=O)Nc2ccc(Cl)cc2C(=O)c2ccccc2)cc1C`, the survival is 75%.
On to `Cc1cccc(-n2nc(C)c3c2NC(=O)CSC3c2ccccc2Cl)c1` (stereo not drawn), for which the survival was 64%.
Turning to `Cc1cccc2sc(NC(=O)c3cccn(Cc4ccccc4)c3=O)nc12`, the survival is 78%.
The same measure for `CCOc1ccc2nc(NC(=O)c3cccn(Cc4ccc(C)cc4)c3=O)sc2c1`: 76%; for `COc1ccc(-c2nc(CN3C(=O)CN=C(c4ccccc4)c4ccccc43)c(C)o2)cc1`: 93%.
Under `O=C1NC(=O)N(Cc2ccco2)C(=O)/C1=C\c1ccco1` stands 111%; under `O=c1c2ccccc2nc(/C=C\c2ccc(F)cc2)n1-c1ccccc1F`, 71%; under `CCCOc1ccc(C2SCC(=O)Nc3c2c(C)nn3-c2cccc(C)c2)cc1OC` (stereo not drawn), 62%.
In the case of `CC(C)C(=O)c1cn(Cc2ccccc2C#N)c2ccccc12`, the survival is 115%.
The same measure for `CC(=O)N1CC(=O)Nc2ccc(F)cc2C1c1ccccc1` (stereo not drawn): 82%.
Under `CCC(N)C(=O)c1ccc(Cl)cc1` (stereo not drawn) stands 105%; under `COc1ccccc1-n1c(/C=C/c2ccccc2)nc2ccccc2c1=O`, 80%.
Under `Nc1c(C(=O)Nc2ccc(Cl)c(C(F)(F)F)c2)sc2nc3c(cc12)N1CCC3CC1` stands 1% (active).
